Hits are enriched below; roughly 7.9% of the tested compounds scored in any of these assays.
KB-3-1 cytotox: kills parental KB-3-1 adenocarcinoma cells. KB-3-1 viability, CellTiter-Glo ATP luminescence, 72 h. Potency, µM (top dose mostly 46.1 µM), most hits filed as cytotoxic. 1.4% of 400,000 active; also: % is scaled to controls: 0 for no effect and ±100 for the full control effect; nearly all actives have a fitted effect of over 60% in size
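Here the drug-naive KB-3-1 line serves as comparator for MDR sub-line selectivity; cells received compound titrations, 72 h at 37 °C, then CellTiter-Glo readout.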
MCF10A rereplic: induces DNA re-replication in MCF 10a normal breast cells. MCF 10A DNA re-replication, Hoechst nuclear intensity, 48 h. AID 624296. 2.9% of 350,000 active. Potency, µM (highest dose often 46.1 µM), without a hit: at the highest dose activity, positive = re-replication, most hits filed as activators; also: % of control where 0% means no effect; nearly all actives have a fitted effect of over 50% in size
SW480 rerep: DNA re-replication induction in SW480 cells | AID 624297 | 1.8% of 340,000 active | SW480 DNA re-replication, Hoechst DNA content imaging, 48 h | Potency, µM (highest dose often 46.1 µM), for inactives: top-dose re-replication activation, usual class: activators; also: % of control where 0% means no effect; nearly all actives have a fitted effect of over 55% in size
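Treated cells incubate 48 hr (37 C, 5% CO2), are stained 40 min with Hoechst, and nuclear fluorescence is enumerated; a rise in nuclei with high DNA signal marks re-replication.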
HT1080-NT tox: kills 2HG-producing HT-1080-NT fibrosarcoma cells. HT-1080-NT fibrosarcoma viability, CellTiter-Glo ATP luminescence, 48 h. Potency, µM (series often up to 46.1 µM), for inactives: at the top dose activity, negative = less viability, usual class: cytotoxic. 1.6% of 360,000 active;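 also: NT is the 2HG producing partner of a matched IDH1 knockdown line; 0% = DMSO-treated cells and -100% = media-only wells without cells; nearly all actives have a fitted effect of over 55% in size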
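Read-out is CellTiter-Glo luminescence after 10 minutes at room temperature, following 48 hours' compound treatment of HT-1080-NT cells (750 cells/well, RPMI, 5% FBS, 37 degrees C).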
HT1080 IDH1KD tx: kills HT-1080 cells with IDH1 knockdown | HT-1080 IDH1 knockdown viability, ATP luminescence, 48 h | Potency, µM (highest dose often 46.1 µM), for the others: top-dose activity, negative = toxicity, most hits filed as cytotoxic | 2% of 360,000 active | AID 686971;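 also: 0% = DMSO wells and -100% = cell-free medium wells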
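HT-1080-IDH1KD cells (IDH1 knocked down), 750/well in RPMI with 5% FBS, treated with compound 48 h at 37 degrees C. Viability by CellTiter-Glo luminescence, normalised to DMSO and no-cell wells; concentration-response curves classed.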
KB-V1 MDR tox: KB-V1 MDR subline cytotoxicity | KB-V1 MDR cells viability, CellTiter-Glo, 72 h | Potency, µM (highest dose often 46.1 µM), most hits filed as cytotoxic | 3.4% of 400,000 active | AID 1347076; also: % is scaled to controls: 0 for no effect and ±100 for the full control effect; nearly all actives have a fitted effect of over 60% in size
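Luminescent ATP read-out (CellTiter-Glo, 10 min) measures survival of drug-selected KB-V1 MDR cells after 72 h, 37 degrees C compound exposure. Medium: phenol-red-free DMEM, 10% FBS. Values from fitted concentration-response curves.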
An asterisk follows results filed as active; i = inactive; ? = inconclusive; nt = no result given; [ ] = another dose, or the depositor's remark. Calls follow the shape of the dose curve; as a rule, active = well fitted curve in the direction sought with a large enough effect; inconclusive = small, poorly fitted or top-dose-only effect, or another doubt; inactive = no such curve, though single readings can be large; an effect the other way counts as inactive or inconclusive. Potency is read from the fitted curve at half-maximal effect.

SMILES | KB-3-1 cytotox | MCF10A rereplic | SW480 rerep | HT1080-NT tox | HT1080 IDH1KD tx | KB-V1 MDR tox
CCc1ccc(C(=O)Nc2nc3ccccc3[nH]2)cc1 | ? | 5% | ? | ? | ? | i
COC(=O)c1cc(=O)n(Cc2ccco2)c(=Nc2ccc(F)cc2)s1 | ? | ? | 7% | 23µM* | ? | 23µM*
COc1cccc(-c2nc(C(=O)NCCCN3CCOCC3)cc3c2[nH]c2ccccc23)c1 | i | ? | ? | -18% | -14% | 18µM*
COC(=O)c1c[nH]n2c(=O)c(Cl)c(C)nc12 | i | ? | -4% | -4% | 1% | i
Cc1cc2nc3n(c2cc1C)CC1CC(C(=O)NCCc2cccs2)N(C)C31 (centres undefined) | i | ? | -21%[9.22 µM] | 0% | 1% | i
O=C(Oc1ccccc1)c1cccc2cccnc12 | i | 0% | -5% | 4µM* | 4µM* | i
COc1ccccc1C(CCNS(=O)(=O)c1ccc(C)cc1)c1ccco1 (centres undefined) | i | 13µM* | -110% | -6% | 1% | ?
COc1ccccc1NC(=O)C1=C(C)Nc2nc(-c3cccs3)nn2C1c1cccnc1 (centres undefined) | i | -1% | -7% | -2% | -1% | i
O=C(CCN1C(=O)/C(=C/c2cccs2)SC1=S)N1CCCCC1 | ? | ? | 23µM* | ? | ? | ?
COc1cccc(-c2cc(C(F)(F)F)nc(N3CCCCC3)n2)c1 | i | 16µM* | -9% | 1% | 1% | i
NC(=O)C1(c2ccccc2)CCC(=O)N1c1ccccc1 (centres undefined) | i | -8% | -5% | 17% | 2% | i
O=C(c1ccncc1)N1CCN(C2CCCCC2)CC1 | i | -4% | -16% | 3% | 10% | i
CC(C)(C)NC(=O)C(c1ccncc1)N(Cc1cccs1)C(=O)Cn1nnc(-c2ccc(F)cc2)n1 (centres undefined) | i | 10µM* | 20% | ? | ? | i
CCN(CC)C(=O)c1oc2ccc(S(=O)(=O)N3CCCCCC3)cc2c1C | i | 30% | 3% | ? | -18% | 13µM*
CCn1cc(C(=O)NCc2ccco2)c2cc(OC)c(OC)cc2c1=O | i | 0% | -26% | 6% | 8% | i
Cc1ccccc1NS(=O)(=O)c1ccc(C)c(C(=O)N2CCOCC2)c1 | nt | -2% | -1% | 10% | 4% | nt
O=C(CN(C(=O)C1COc2ccccc2O1)c1ccccc1)NCC1CCCO1 (centres undefined) | i | ? | -2% | 0% | ? | ?
COc1ccc(C(=O)OCc2cc(C)ccc2C)cc1S(=O)(=O)N1CCCC1 | i | ? | 3% | -6% | -1% | 5.2µM*
COc1ccc(NC(=O)c2cc3c(s2)CCC(C)C3)cc1S(=O)(=O)N1CCOCC1 (centres undefined) | i | ? | nt | -14% | -26% | 3.7µM*
COc1ccc(COc2ncnc3ccc(Br)cc23)cc1F | i | 1% | -1% | -18% | -24% | ?
Cc1ccc(OCCCCN(C)Cc2ccccc2)c(Br)c1 | i | ? | ? | ? | ? | i
COc1cccc(CNC(=O)COC(=O)c2ccc(C(=O)c3ccccc3)cc2)c1 | i | 13% | 0% | -3% | ? | i
COc1ccc(C(=O)Cn2nc(CNc3ccc(Br)cc3)[n+]3c2CCCCC3)cc1 | 21µM* | ? | 12% | ? | ? | i
CC1CCc2c(sc3nc(C(C)(C)C)nc(N4CCN(C(=O)CCl)CC4)c23)C1 (centres undefined) | ? | 15µM* | 5.2µM* | 12µM* | 4.6µM* | ?
O=C(Nc1ccc2c(c1)OCCO2)C1CCN(S(=O)(=O)c2ccc(Br)s2)CC1 | ? | -4% | ? | -23% | -2% | 10µM*
SMILES | KB-3-1 cytotox | MCF10A rereplic | SW480 rerep | HT1080-NT tox | HT1080 IDH1KD tx | KB-V1 MDR tox
COc1cc(OC)c(C2Nc3c(C)cccc3-c3cc(C)nn32)cc1OC (centres undefined) | i | nt | nt | nt | nt | i
CCc1cc(C(=O)Nc2c(C)nn(Cc3ccccc3Cl)c2C)no1 | i | nt | nt | nt | nt | i
COc1ccc(-c2nnc(SCC(=O)c3[nH]c(C)c(C(C)=O)c3C)o2)cc1 | i | 4% | 5% | -7% | -11% | ?
O=C(NCC1CCCN(C(=O)c2cccc(C(F)(F)F)c2)C1)c1ccc(F)cc1 (centres undefined) | i | 13% | ? | 6% | -1% | i
COc1ccc(NC(=O)Cc2c(F)c(F)c(F)c(F)c2F)cc1OC | i | -2% | -18% | 10% | 2% | i
Cc1ccc(CSCCNC(=O)c2cccc([N+](=O)[O-])c2)cc1 | i | 19% | -4% | -1% | -2% | 18µM*
O=C(N/N=C/C=C\c1ccccc1[N+](=O)[O-])c1ccco1 | i | ? | 26µM* | -3% | 7% | i
COc1ccc2c(c1)c(C(O)CN1CCN(Cc3ccc4c(c3)OCO4)CC1)c(C)n2C (centres undefined) | ? | 6% | -6%[9.22 µM] | -27% | -29% | i
O=S(=O)(CCS(=O)(=O)c1ccccc1)c1ccccc1 | i | ? | 16µM* | -1% | ? | i
Clc1ccc2c(c1)C(C1=NCCN1)c1ccccc1CS2 (centres undefined) | 0.92µM* | 1.6µM* | 1.3µM* | 1.2µM* | 1.5µM* | 10µM*
Cc1cccc(C2=NN(c3ccc(Br)cc3)[C@@H](C(=O)N3CCOC3=O)[C@@H]2c2ccc([N+](=O)[O-])cc2)c1 | i | -19% | -1% | -11% | -21% | i
O=[N+]([O-])c1ccc(/C=N/N/C(=N/c2ccccn2)c2ccccn2)cc1 | i | 3% | -5% | ? | 10µM* | ?
Cc1[nH]c2ccccc2c1C(=O)CN1CCC(C)CC1 | i | 1% | -31% | -4% | 4% | i
Cc1ccc2c(c1)[C@H]1[C@H](CO2)[C@H](c2ccccc2)[C@]2(C)C(=O)Nc3cc(Cl)ccc3C(=O)N12 | ? | 9.2µM* | ? | ? | ? | ?
CCN(Cc1nc2cc(Cl)ccc2c(=O)[nH]1)C(=O)c1cc(C2CC2)nn1-c1ccccc1 | i | 16µM* | -2% | -2% | 3% | i

Source: PubChem BioAssay
